Source: PubChem BioAssay AID488890 (Southern Research Specialized Biocontainment Screening …, 2010)
Out of some 320,000 compounds screened, about 1,300 (0.41%) were called active. About 3% were inconclusive and are not listed. How the calls were made is not given here. These entries were drawn from the full list. Potency and affinity values are given separately.

Test: growth inhibition of non-replicating M. tuberculosis (AID 488890);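 further: plate controls were DMSO cells for no effect and high antibiotic wells for full effect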
Settings: Mycobacterium tuberculosis non-replicating, at 25 µM, stronger effect = higher value

| Compound | inhibition [%] |
| --- | --- |
| COc1ccc(OC(=O)c2cn(C)nc2C(F)(F)F)cc1 | 12.6 |
| CCCCN(CCCC)Cc1ccc(N)cc1 | 19.4 |
| CCN(C/C=C/c1ccccc1OC)Cc1ccccc1 | 27.1 |
| CCOC(=O)C1CCCN(S(=O)(=O)c2c(C)noc2C)C1 (stereo not drawn) | -14.5 |
| CC(C)CN(C(=O)COC(=O)c1cccn1C)c1c(N)n(Cc2ccccc2)c(=O)[nH]c1=O | 16.9 |
| CC(=O)Oc1ccc(/C=C2/Oc3ccccc3C2=O)cc1 | 36 |
| CCOC(=O)Oc1ccc(/C=C2\N=C(C)OC2=O)cc1 | -12.5 |
| COc1ncnc(OC)c1S(=O)(=O)NCc1ccccc1 | -2.39 |
| CCOc1ccc(OCc2cccc(C(=O)N/N=C/c3cccnc3)c2)cc1 | 59.6 |
| CCOc1ccc(CC(=O)N/N=C/c2cccnc2)cc1 | -5.71 |
| Cc1[nH]n2cnnc2c(=O)c1Br | -1.45 |
| COc1ccc(-c2nc(NC(=O)Cn3cnnn3)sc2C)cc1 | 13.2 |
| Cc1[nH]c2ccccc2c1C(=O)COC(=O)c1ccccc1O | 31.1 |
| O=C(OCC(=O)c1c[nH]c2ccccc12)c1cccc([N+](=O)[O-])c1 | -14.6 |
| Cc1cc(C(=O)OCC(=O)N2CCC(c3ccccc3)=N2)ccc1[N+](=O)[O-] | 22.1 |
| CCc1cc(C(=O)OCC(=O)N2CCC(c3ccccc3)=N2)sc1C | 65.9 |
| Cc1cccc(C(=O)OCC(=O)c2c(C)[nH]c3ccccc23)c1O | 3.19 |
| CCOC(=O)c1c(C)[nH]c(C)c1C(=O)COC(=O)/C=C/c1ccccc1[N+](=O)[O-] | 46.8 |
| O=C(Cc1ccccc1[N+](=O)[O-])OCC(=O)c1c[nH]c2ccccc12 | 4.48 |
| CCOC(=O)c1c(C)[nH]c(C)c1C(=O)COC(=O)c1cccs1 | 28.9 |

| Compound | inhibition [%] |
| --- | --- |
| O=C(NCCCCl)C1CC(=O)N(CCc2ccc(F)cc2)C1 (stereo not drawn) | 5.65 |
| O=C(O)c1cc(N2C(=O)C3CCCCC3C2=O)ccc1NCc1cccnc1 (stereo not drawn) | 4.47 |
| CCN(CC)C(=O)Cn1cc(C(=O)C(=O)NCc2cccnc2)c2ccccc21 | -4.61 |
| COc1cc(OC)cc(C(C(=O)NC2CCCCC2)N(C(=O)c2ccno2)c2ccccc2)c1 (stereo not drawn) | 8.21 |
| Cc1ccc(CN2CC(C(=O)Nc3ncccc3C)CC2=O)cc1 (stereo not drawn) | -7.14 |
| COc1cccc(/C=N/NC(=O)c2nnn(-c3nonc3N)c2-c2cccs2)c1 | 7.66 |
| COc1ccc(C(=O)OCC(=O)Nc2ncc([N+](=O)[O-])s2)cc1OC | -11.2 |
| COc1ccc(C(=O)COC(=O)c2ccc(OC)c(OC)c2)cc1OC | 3.56 |
| O=C(CSc1nc(=O)n(CCCN2CCOCC2)c2c1CCCC2)Nc1ccccc1Cl | 11.7 |
| CCOc1ccc(OCCCC(=O)NC2=NCCS2)cc1 | 40.7 |
| CC(C)(C)c1ccc(OCCC(=O)NC2=NCCS2)cc1 | 66.8 |
| CC(C)Cn1cnc2c(=O)oc3ccccc3c21 | -17.9 |
| CN(C)CCn1nnc2c(=O)oc3ccccc3c21 | -13.7 |
| O=c1oc2ccccc2c2c1nnn2CCO | 97.3 |
| CCn1c(C)nc2c(=O)oc3ccccc3c21 | -3.87 |
| Cc1ccc(-n2nnc3c(=O)oc4ccccc4c32)cc1 | 6.67 |
| CCC(C)n1cnc2c(=O)oc3ccccc3c21 (stereo not drawn) | -10.2 |
| CSc1n[nH]c(/N=C/c2oc(O)c3ccccc23)n1 | -21.1 |
| O=C(CNC(=O)c1ccc(Cl)cc1)NC1CCCCC1 | -2.3 |
| CN(CC(=O)Nc1ccc(N2CCOCC2)cc1)C(=O)c1cc(F)c(F)cc1Cl | -5.8 |

| Compound | inhibition [%] |
| --- | --- |
| CCc1ccc(C(=O)COC(=O)CNC(=O)Cc2ccccc2)cc1 | 47.9 |
| Cc1csc(N2CCCC2c2nc3cc(Cl)c(N4CCCCC4)cc3n2CCOCCO)n1 (stereo not drawn) | 5.44 |
| CNCc1ccccc1OCc1ccccc1F | 8.9 |
| CC(=O)Oc1ccc2nc(-c3ccco3)oc(=O)c2c1 | 42 |
| N#Cc1ccc(OCC(=O)Nc2nc(-c3cccnc3)cs2)cc1 | -5.75 |
| O=C(CCCOc1ccccc1)Nc1cccnc1 | 44.6 |
| N#Cc1ccc(OCC(=O)Nc2ccncc2)cc1 | 46.2 |
| O=C(COc1ccc([N+](=O)[O-])cc1)Nc1cccnc1 | 51.3 |
| COc1ccc(/C=N/NC(=O)c2ccc3c(c2)OCO3)c(C(=O)O)c1OC | 37.5 |
| NS(=O)(=O)c1ccc(CCNC(=S)Nc2ccc(F)cc2)cc1 | 30 |
| O=C(c1cccc(F)c1)N1CCN(C(=O)C2CC2)CC1 | 0.47 |
| C[C@@H]1CN([C@H](C)CO)C(=O)c2cc(NC(=O)C3CCCCC3)ccc2O[C@@H]1CN(C)Cc1ccc(C(F)(F)F)cc1 | 28 |
| CC(=O)c1ccc(NC(=O)Cc2cccs2)cc1 | 47 |
| COC(=O)C1=C(c2ccc(F)cc2OCc2ccccc2)C[C@@H]2CC[C@H]1N2C(=O)NC1CCCCC1 | 39.2 |
| COc1ccc(/C(C)=N/Nc2nc3ccccc3nc2C)cc1 | -2.93 |
| COc1ccc(/C(C)=N/Nc2nc3ccccc3nc2C)cc1OC | 18.1 |
| N#Cc1ccc(COC(=O)c2cccnc2Cl)cc1 | 57 |
| Cc1ccc(-c2cc(C(F)(F)F)n3ncc(C(=O)N4CCCc5ccccc54)c3n2)cc1 | 9.06 |
